# The panel holds about 83,000 compounds, 20% with a hit somewhere; the sample as a whole holds those more often.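 The test compound was applied at a single concentration to cells in 96-well plates for 48 hours, and percent growth was recorded.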 Unmarked numbers belong to inactive results. The source made the active and inactive calls. The calls were made as follows: active = growth percent below 10; inactive = the rest.
# Test system: UACC-62 melanoma
# Test: NCI-60 one-dose screen, 48 h (100 = growth as untreated, 0 = no growth, -100 = all killed)
# Settings: 10 µM unless noted
row,SMILES,growth
1,CCNC(=O)Oc1ccc(/C(=C(\C)c2ccccc2)c2ccc(OCCN3CCCCC3)cc2)cc1,52.4%
2,COc1cc(NC(C)CCCNC(=O)CCC(=O)NCCCNCCCCCCCCCCNCCCNC(=O)CCC(=O)NCCCC(C)Nc2cc(OC)cc3cccnc23)c2ncccc2c1 (stereo unspecified),89.4% [8 µM]
3,O=C(N/N=C/c1ccc(Oc2ccccc2)cc1)c1cnn2c1NC(c1ccccc1)C2 (stereo unspecified),6.85% (active)
4,COc1cc2nc(-c3ccc(C(F)(F)F)cc3)cc(OCCCN3CCOCC3)c2cc1OC,-26.1% (active)
5,C=CCN1C(=O)/C(=C/C(=O)OC)S/C1=N\NC(=O)c1cc2ccc1/C=C\c1ccc(cc1)/C=C\2,77.2%

# Test system: LOX IMVI melanoma
# Test: as above
# Settings: 10 µM unless noted
row,SMILES,growth
1,Cc1cc(C)c(S(=O)(=O)Oc2ccccc2[N+](=O)[O-])c(C)c1,43.4%
2,CCCOc1ccc(/C=N/Nc2cc(C)nc3ccc(Br)cc23)cc1,59.9%
3,COc1ccc2nc(-c3ccc(-c4noc(-c5cc(OC)c(OC)c(OC)c5)n4)cc3)[nH]c2c1,67.5%
4,CCCCCN1C=C/C(=C\C(=O)N(C)c2ccc(Oc3ccccc3)cc2)c2ccccc21,86.6%
5,COc1cc2oc(-c3cccc(C(=O)Nc4ccccc4)c3)cc(=O)c2c(O)c1OC,88.1%
6,c1ccc2c(-c3nccs3)c[nH]c2c1,99.7%
7,O=C(O)c1ccc(NCc2cn(-c3ccc(C(F)(F)F)cc3)nc2-c2ccc(C(=O)O)cc2)cc1,99.4%
8,NS(=O)(=O)c1ccc(CCN2C(=O)C=CC2=O)cc1,97%
9,C/C(=N\Nc1cc(C)nc2ccc(Br)cc12)c1ccc([N+](=O)[O-])cc1,-29.9% (active)
10,CCCCCCNC(=O)Oc1ccc(/C(=C(\C)c2ccccc2)c2ccc(OCCN3CCCCC3)cc2)cc1,53.9%
11,CCCNC(=O)Oc1ccc(/C(=C(\C)c2ccccc2)c2ccc(OCCCN(C)C)cc2)cc1,75.6%
12,O=C1c2ccccc2C(=O)c2c([N+](=O)[O-])ccc(Cl)c21,55.4%
13,O=C1Nc2cc(Cl)ccc2/C1=C\c1c(-c2ccc(F)cc2)nc2ccccn12,11.1%
14,CSc1nc2sc3cccc(Cl)c3n2c(=N)c1C#N,93.7%
15,Cc1cccc(C)c1N=c1oc2ccc(Cl)cc2nc1-c1ccccc1O,87.9%
16,C=C(C)[C@@H]1CC[C@]2(C(=O)N3CCN(C)CC3)CC[C@]3(C)[C@H](CC[C@@H]4[C@@]5(C)CC[C@H](OCCC#N)C(C)(C)[C@@H]5CC[C@]43C)[C@@H]12,53.5%
17,Cc1cc2nc3c4ccc(Br)cc4n(CCN(C)C)c3nc2cc1C,-52.6% (active)
18,CN(C)CCC(=O)c1ccc([N+](=O)[O-])cc1,111%

row,SMILES,growth
1,COc1ccc(-c2nc([C@@H](C)Sc3nc(N)cc(N)n3)c(C)s2)cc1OCCN1CCOCC1,95.8%
2,CCN1CCN(CCNc2nccc(-c3c(-c4cccc(OC)c4)nc4occn34)n2)S1(=O)=O,76.6%
3,NS(=O)(=O)c1ccc(CCN2C(=O)c3cc(Cl)c(Cl)cc3C2=O)cc1,98.2%
4,COc1ccc(-c2cnc3c(-c4cccc5cnccc45)cnn3c2)cc1,80%
5,C=C1C(=O)O[C@H]2[C@H]1CC/C(CNC(=O)/C=C/c1ccccc1)=C\CC[C@@]1(C)O[C@@H]21,-88% (active)
6,COc1ccc(-c2nc(S(=O)(=O)c3ccccc3)c(S(=O)CC(=O)N3CCC(C)CC3)o2)cc1 (stereo unspecified),-4.12% (active)
7,COC(=O)/C=C1\S/C(=N\NC(=O)c2cc3ccc2/C=C\c2ccc(cc2)/C=C\3)N(c2ccccc2)C1=O,-27.8% (active)
8,O=C(c1nc2ccccc2[nH]1)C1C(c2ccc(Br)cc2)C2CC3CCCC[C@H]3N2[C@@]12C(=O)Nc1cc(Cl)ccc12 (stereo partly specified),30%
9,Oc1cccc(CCc2ccc(Oc3cc(CCc4cccc(O)c4)cc(O)c3O)cc2)c1,62.7%
10,NC(=NCCCOc1ccc(F)cc1)Nc1ccc(I)cc1,84.4%
11,CN(CCN(C)c1ccc(C(=N)N)cc1)c1ccc(C(=N)N)cc1,99.9%
12,COc1cc(C(=O)Nc2cc3c(cc2Oc2cc(C)cc(C)c2)C(=O)N(C)[C@@H](CC(=O)N(C)O)C(=O)N3)c(Br)c(OC)c1OC,-41.5% (active)
13,CCNC(=O)Oc1ccc(/C(=C(\C)c2ccccc2)c2ccc(OCCN3CCCCC3)cc2)cc1,57.3%
14,COc1cc(NC(C)CCCNC(=O)CCC(=O)NCCCNCCCCCCCCCCNCCCNC(=O)CCC(=O)NCCCC(C)Nc2cc(OC)cc3cccnc23)c2ncccc2c1 (stereo unspecified),51.1% [8 µM]
15,O=C(N/N=C/c1ccc(Oc2ccccc2)cc1)c1cnn2c1NC(c1ccccc1)C2 (stereo unspecified),57.2%
16,Cc1c(C(=O)NCCC(=O)NO)sc2ncnc(Nc3ccc(F)c(Cl)c3)c12,98.8%
17,COc1cc2nc(-c3ccc(C(F)(F)F)cc3)cc(OCCCN3CCOCC3)c2cc1OC,-82.1% (active)
18,C=CCN1C(=O)/C(=C/C(=O)OC)S/C1=N\NC(=O)c1cc2ccc1/C=C\c1ccc(cc1)/C=C\2,78.8%
